In one assay the test system is IL-6-GFP PC-9GR. Kind of assay: cell viability (CCK-8 OD) relative to DMSO control (fraction of control); higher = more viable cells. As to conditions: compound concentration: 10 uM; treatment time: 48 h. The method in brief:
(§1)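 A purchased 510-compound library was screened at a final 10 μM for 48 h against PC-9 and PC-9GR lung cancer cells overexpressing IL-6-GFP via a lentiviral construct, seeded at 3000 cells/well in 96-well plates. GFP imaging was done on a parallel plate set. For viability, CCK-8 absorbance was recorded and each well's optical density was divided by that of the vehicle control well. There were two independent replicates.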

The subject of the next assay is IL-6-GFP PC-9. The assay is described as above. As to conditions: compound concentration: 10 uM; treatment time: 48 h. The method in brief: as §1

Structures are written as SMILES. ± gives the standard deviation of the averaged measurements.

On to `Cc1nc(-c2ccc(OCC(C)C)c(C#N)c2)sc1C(=O)O` [Febuxostat], for which the cell viability in the assay with IL-6-GFP PC-9GR amounted to 1.38 ± 0.24; in the assay with IL-6-GFP PC-9 it was 1.12 ± 0.27.
In the same order, the values of `C[S+](C)CCC(N)C(=O)O.[Cl-]` (centres undefined) are 1.11 ± 0.29 and 1.08 ± 0.22.
For the compound `CC12CCC(CC1)C(C)(C)O2` [Eucalyptol], the cell viability in the assay on IL-6-GFP PC-9GR worked out at 1.29 ± 0.37; in the assay with IL-6-GFP PC-9, 1.33 ± 0.048.
Take `Cl.O=C(OCC(O)CO)c1ccccc1Nc1ccnc2cc(Cl)ccc12` (centres undefined) [Glafenine HCl]: the results for the cell viability in the assay on IL-6-GFP PC-9GR and in the assay with IL-6-GFP PC-9 were 1.04 ± 0.32 and 1.05 ± 0.25, respectively.
Consider `C/C=C1/C2C=C(C)CC1(N)c1ccc(=O)[nH]c1C2` (single isomer, unassigned; (-)) [(-)-Huperzine A (HupA)], for which the cell viability in the assay with IL-6-GFP PC-9GR was 1.17 ± 0.37; with IL-6-GFP PC-9 it was 1.29 ± 0.053.
For `CCCCOc1ccc(C(=O)CCN2CCCCC2)cc1.Cl` [Dyclonine HCl], the cell viability with IL-6-GFP PC-9GR was 1.34 ± 0.43; with IL-6-GFP PC-9, 1.12 ± 0.076.
In the case of `O=C(/C=C/c1ccc(O)c(O)c1)OC(Cc1ccc(O)c(O)c1)C(=O)O` (centres undefined) [Rosmarinic acid], the cell viability stood at 1.12 ± 0.24 with IL-6-GFP PC-9GR and 1.14 ± 0.059 in the assay with IL-6-GFP PC-9.
Regarding `O=C(O)c1cc(-c2ccc(F)cc2F)ccc1O` [Diflunisal], the figures for the cell viability in the assay on IL-6-GFP PC-9GR and in the assay with IL-6-GFP PC-9 were 0.789 ± 0.23 and 1.15 ± 0.15, respectively.
Consider `CC1CC2C3CCC4=CC(=O)C=CC4(C)C3(F)C(O)CC2(C)C1(O)C(=O)CO` (centres undefined) [Betamethasone], for which the cell viability in the assay with IL-6-GFP PC-9GR stood at 1.24 ± 0.11; in the assay on IL-6-GFP PC-9, 1.29 ± 0.29.
On the same counts, the results for `COc1cc(C2Oc3ccc(C4Oc5cc(O)cc(O)c5C(=O)C4O)cc3OC2CO)ccc1O` (centres undefined) [Silymarin] are 1.53 ± 0.29 and 1.21 ± 0.17.
In the same order, the values of `CC1CCC2(C(=O)OC3OC(COC4OC(CO)C(OC5OC(C)C(O)C(O)C5O)C(O)C4O)C(O)C(O)C3O)CCC3(C)C(=CCC4C5(C)CC(O)C(O)C(C)(CO)C5CCC43C)C2C1C` (centres undefined) [Asiaticoside] are 1.06 ± 0.2 and 1.17 ± 0.021.
As to `CC(=O)OCC(=O)C1(O)C(C)CC2C3CCC4=CC(=O)C=CC4(C)C3(F)C(O)CC21C` (centres undefined) [Dexamethasone Acetate], the cell viability amounted to 0.9 ± 0.23 in the assay with IL-6-GFP PC-9GR and 0.945 ± 0.21 with IL-6-GFP PC-9.
As to `Cc1cncc(CN2CCC(=C3c4ccc(Cl)cc4CCc4cccnc43)CC2)c1.O=C(O)/C=C/C(=O)O` [Rupatadine Fumarate], the cell viability in the assay on IL-6-GFP PC-9GR stood at 0.996 ± 0.05; with IL-6-GFP PC-9, 1.16 ± 0.17.
On the same counts, the results for `CC(=O)OC1CCC2(C)C(CCC3(C)C2C(=O)C=C2C4C(C)C(C)CCC4(C)CCC23C)C1(C)C(=O)O` (centres undefined) are 0.941 ± 0.28 and 1.09 ± 0.16.
On to `CC1(C)CCC(CN2CCN(c3ccc(C(=O)NS(=O)(=O)c4ccc(NCC5CCOCC5)c([N+](=O)[O-])c4)c(Oc4cnc5[nH]ccc5c4)c3)CC2)=C(c2ccc(Cl)cc2)C1` [Venetoclax (ABT-199, GDC-0199)], for which the cell viability came to 0.907 ± 0.17 in the assay with IL-6-GFP PC-9GR and 1.03 ± 0.15 with IL-6-GFP PC-9.
As to `CC(C)c1nc(CN(C)C(=O)NC(CCN2CCOCC2)C(=O)NC(CCC(Cc2ccccc2)NC(=O)OCc2cncs2)Cc2ccccc2)cs1` (centres undefined) [Cobicistat (GS-9350)], the cell viability in the assay with IL-6-GFP PC-9GR worked out at 0.989 ± 0.11; in the assay with IL-6-GFP PC-9 it was 1.14 ± 0.22.
On the same counts, the results for `COc1c(OC2OC(CO)C(O)C(O)C2O)cc2c(c1OC)-c1ccc(SC)c(=O)cc1C(NC(C)=O)CC2` (centres undefined) [Thiocolchicoside] are 1.18 ± 0.26 and 1.2 ± 0.12.
On the same counts, the results for `CCOC(=O)C(CCc1ccccc1)NC1CSC(c2cccs2)CN(CC(=O)O)C1=O` (centres undefined) [Temocapril] are 0.726 ± 0.078 and 1.14 ± 0.099.
In the same order, the values of `CC(C(=O)O)c1ccc(C(=O)c2cccs2)cc1` (centres undefined) [Suprofen] are 1.53 ± 0.58 and 1.13 ± 0.022.
Turning to `CC(Oc1cc(-c2cnn(C3CCNCC3)c2)cnc1N)c1c(Cl)ccc(F)c1Cl` [(S)-crizotinib], the cell viability amounted to 0.458 ± 0.15 in the assay with IL-6-GFP PC-9GR and 0.756 ± 0.12 in the assay on IL-6-GFP PC-9.
Regarding `C=CC(=O)N1CCCC(n2nc(-c3ccc(Oc4ccccc4)cc3)c3c(N)ncnc32)C1` (centres undefined), the cell viability in the assay on IL-6-GFP PC-9GR is 0.572 ± 0.048; in the assay on IL-6-GFP PC-9, 0.509 ± 0.18.
On the same counts, the results for `Cc1c(C(=O)Nc2ccc(N3CC(C)OC(C)C3)nc2)cccc1-c1ccc(OC(F)(F)F)cc1` (centres undefined) [Sonidegib (Erismodegib, NVP-LDE225)] are 1.05 ± 0.049 and 1.0769 ± 0.001.
As to `CCCC(=O)OC1(C(=O)CCl)C(C)CC2C3CCC4=CC(=O)C=CC4(C)C3(F)C(=O)CC21C` (centres undefined) [clobetasone butyrate], the values for the cell viability in the assay on IL-6-GFP PC-9GR and in the assay with IL-6-GFP PC-9 were 0.995 ± 0.17 and 0.99 ± 0.3, respectively.
In the same order, the values of `CC(C)Cc1ccc(C(C)C(=O)O)cc1` (centres undefined) [Ibuprofen] are 1.32 ± 0.12 and 1.06 ± 0.19.
In the same order, the values of `CC(C)c1nc(N(C)S(C)(=O)=O)nc(-c2ccc(F)cc2)c1/C=C/C(O)CC(O)CC(=O)O` (centres undefined) [Rosuvastatin] are 1.56 ± 0.24 and 1.12 ± 0.1.
In the same order, the values of `CC1Oc2cc(cnc2N)-c2c(nn(C)c2C#N)CN(C)C(=O)c2ccc(F)cc21` (centres undefined) are 0.802 ± 0.14 and 0.945 ± 0.12.
On to `CC(C)(C)c1ccc(C(=O)CCCN2CCC(OC(c3ccccc3)c3ccccc3)CC2)cc1` [Ebastine], for which the cell viability in the assay on IL-6-GFP PC-9GR was found to be 0.62 ± 0.3; in the assay on IL-6-GFP PC-9, 0.628 ± 0.031.

The values above are taken from the supplement of paper PMC8866396.
